Records with an inconclusive call do not appear. The source made the active and inactive calls. Unless noted, calls come from the whole dose curve; as a rule, active = well fitted curve in the direction sought with a large enough effect; inconclusive = small, poorly fitted or top-dose-only effect, or another doubt; inactive = no such curve, though single readings can be large; an effect the other way counts as inactive or inconclusive.
Tests used:
[1] = Cell Viability - MRC5 (AID 434; calls by dose curve;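 note: potency is the fitted concentration of half-maximal effect; cells exposed to compound for 40 hours at 37 °C; potency reflects cytotoxicity seen as loss of intracellular ATP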); conditions: MRC5 lung fibroblast viability, qHTS
In short: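 qHTS cytotoxicity in human lung fibroblast MRC5 cells; 40 hr treatment, 37 °C; cellular ATP by luciferase luminescence; DMSO = 0%, 100 uM tamoxifen = 100% inhibition; Hill-fit AC50.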

[2] = Cellular Toxicity (caspase-3) HepG2 (AID 654); conditions: HepG2 caspase-3 activation, luminescence; series mostly up to 92.2 µM;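 note: cells exposed to compound for 16 hours before reading; 0% = DMSO alone and 100% = caspase signal from 100 µM tamoxifen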
In short: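 HepG2 cells (1500/well) were treated 16 h at 37 °C in complete medium, then caspase 3/7 activity was read by Caspase-Glo luminescence. Data were normalized to DMSO and 100 uM tamoxifen; AC50 came from Hill-equation fits of qHTS concentration-response.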

[3] = Cellular Toxicity (caspase-3) HUV-EC-C (AID 656); conditions: HUV-EC-C cells, caspase-3 activation (apoptosis); series mostly up to 92.2 µM
In short: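 Concentration-dependent caspase 3/7 induction was assessed in HUV-EC-C cells exposed for 16 hours. Data scaled between DMSO and tamoxifen (100 uM) controls.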

[4] = Cellular Toxicity (caspase-3) SHSY5Y (AID 657); conditions: SH-SY5Y caspase-3 activation; series mostly up to 91.7 µM
In short: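 Readout: caspase-cleaved peptide-aminoluciferin substrate driving luciferase light in SH-SY5Y neuroblastoma cells after 16 h treatment. Response normalized to DMSO and 10 uM staurosporine controls.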

[5] = Cellular Toxicity (caspase-3) BJ (AID 658); conditions: BJ fibroblasts, luminescence; Potency: caspase-3 activation; series mostly up to 91.7 µM
In short: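 Readout: Caspase-Glo 3/7 luminescence increase in BJ cells after 16 hr treatment at 37 °C. Staurosporine and tamoxifen served as positive controls; AC50 values came from Hill modelling of data normalized to DMSO and 10 uM staurosporine.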

[6] = Cellular Toxicity (caspase-3) MRC-5 (AID 659); conditions: MRC-5 cells, luminescence, normalized: DMSO 0%, 10 µM staurosporine 100%; series mostly up to 91.7 µM
In short: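 Concentration-dependent caspase 3/7 activation is measured in human normal lung fibroblasts (MRC-5) following 16-hour treatment. AC50 values come from standard Hill-equation modeling of luminescence normalized to DMSO and 10 uM staurosporine.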

[7] = Cellular Toxicity (caspase-3) Mesangial (AID 660); conditions: mesangial cells, normalized: DMSO 0%, 100 µM tamoxifen 100%; series mostly up to 91.7 µM;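 note: cells exposed to compound for 16 h before the caspase read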
In short: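 Human renal glomerular mesangial cells, 1000/well, 5 h at 37 C before 16 h compound treatment. Caspase-Glo 3/7 luminescence after 20 min; normalized to DMSO and 100 uM tamoxifen, AC50 from Hill fit.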

[8] = Cellular Toxicity (caspase-3) SK-N-SH (AID 661); conditions: SK-N-SH caspase-3 activation, qHTS, DMSO as zero, staurosporine as full; series mostly up to 91.7 µM
In short: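 Human SK-N-SH neuroblastoma cells, 1500/well, were exposed to compounds for 16 hours at 37 °C. Caspase-Glo 3/7 luminescence was normalized to DMSO (basal) and 10 uM staurosporine (100%), and AC50 came from a Hill fit.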

[9] = Cellular Toxicity (caspase-3) H-4-II-E (AID 663); conditions: H-4-II-E rat hepatoma; Potency: caspase-3 activation; series mostly up to 92.2 µM;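 note: cells exposed to compound for 16 hr before readout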
In short: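 Apoptosis induction is scored as increased luminescence from caspase 3/7 substrate cleavage in rat hepatoma H-4-II-E cells exposed to compound for 16 hr. Activity is scaled between DMSO and 100 uM tamoxifen.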

[10] = Cellular Toxicity (caspase-3) Hek293 (AID 664); conditions: HEK293 caspase-3 activation, DMSO = 0%, 100 µM tamoxifen = 100%; at 92.2 µM (top of the series);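 note: cells exposed to compound for 16 h at 37 °C before readout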
In short: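 HEK293 cells in complete medium treated 16 h at 37 °C, then Caspase-Glo 3/7 luminescence read after 20 min at room temperature. Normalized to DMSO and 100 uM tamoxifen; AC50 from Hill fit of concentration-response.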

[11] = Cellular Toxicity (caspase-3) N2a (AID 665); conditions: N2a cells, luminescence, normalized: DMSO 0%, 10 µM staurosporine 100%; series mostly up to 92.2 µM;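 note: compound exposure lasted 16 h at 37 °C before readout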
In short: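 Mouse N2a neuroblastoma cells, 1500 per well, treated 16 h at 37 °C in complete medium; caspase-3/7 activity by Caspase-Glo luminescence after 1 h. Normalized to DMSO and 10 uM staurosporine; AC50 from Hill fits.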

[12] = Cellular Toxicity (caspase-3) Renal Proximal Tubule (AID 667); conditions: renal proximal tubule cells, primary cells freshly taken from rat; Potency: caspase-3 activation; series mostly up to 91.7 µM;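 note: cells exposed to compound for 16 hours at 37 °C before detection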
In short: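 Caspase-Glo 3/7 read-out, rat primary kidney proximal tubule cells. Compound exposure 16 h, 37 °C; detection after 1 h at RT. Activity scaled to DMSO and 10 uM staurosporine.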

[13] = MultiTox-Fluor Cytotoxicity Assay - LYMP1-001 - Dead Cells (AID 946); conditions: LYMP1-001 lymphoblastoid cells, dead-cell protease fluorescence; series mostly up to 92.2 µM
In short: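 Cytotoxicity as increased dead-cell protease fluorescence (bis-AAF-R110, 485/520 nm), read 60 min after MultiTox-Fluor reagent. Human lymphoblastoid line exposed 16 h; Hill-fitted AC50, with DMSO as 0% and 15 uM tetraoctylammonium bromide as 100%.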

[14] = MultiTox-Fluor Cytotoxicity Assay - LYMP1-003 - Live Cells (AID 962); conditions: LYMP1-003 lymphoblastoid cells, MultiTox-Fluor live-cell protease fluorescence; series mostly up to 92.2 µM;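 note: 0% = DMSO only and full loss = 92 µM tetraoctylammonium bromide; cytotoxic hits lower the live-cell protease signal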
In short: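 LYMP1-003 lymphoblastoid cells, 2500/well in complete medium, treated 16 h at 37 C; live-cell protease cleavage of GF-AFC read by fluorescence (Ex/Em 405/510) after 60 min reagent; AC50 from Hill fits of concentration-response.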

[15] = Cell Viability - LYMP1-003 - Assay at 24 hr (AID 963); conditions: LYMP1-003 lymphoblastoid cell viability; series mostly up to 92.2 µM;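 note: plate controls were DMSO only for no effect and tetraoctylammonium bromide positive control for full effect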
In short: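 Human lymphoblastoid LYMP1-003 cells, 2500/well, treated 24 h at 37 C in complete medium. Viability read as intracellular ATP by CellTiter-Glo luminescence after 30 min at room temperature; AC50 from Hill-equation fits of qHTS concentration-response.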

[16] = qHTS Assay for Identification of Small Molecule Inducers of Hypoxia Response (AID 2120; active = well fitted curve in the direction sought with a large enough effect in the signal ratio, with a control signal flat, not every such curve was filed as active; the % refers to the signal ratio; note: 0% is about no effect); conditions: hypoxia response reporter cells, beta-lactamase ratio readout; series mostly up to 104 µM
In short: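 HRE-bla ME-180 cells in Opti-MEM with 0.5% dialyzed FBS, pre-plated 4-5 h, then compound titration for 17 h at 37 degrees Celsius. CCF4 loaded 2.5 h at room temperature; 460/530 nm ratio gave %Activity and AC50 for induction.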

[17] = molecular target: Peroxisome proliferator-activated receptor alpha (Homo sapiens) (UniProt Q07869); test: qHTS assay for small molecule agonists of the peroxisome proliferator-activated receptor alpha (PPARalpha) signaling pathway (AID 651778); conditions: PathHunter PPARalpha complementation, chemiluminescence, 6 h; max response: hits give high values; note: % of control where 0% means no effect
In short: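 Chemiluminescence from complemented enzyme reported PPARalpha activation in cells after 6 hr of compound treatment at 37 C. The detection reagent was incubated for 60 min at room temperature, and compounds were scored as agonists.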

[18] = qHTS assay for small molecule agonists of the antioxidant response element (ARE) signaling pathway measured by Nrf2-dependant transcriptional activity - cell viability counter screen (AID 720653; active = well fitted curve in the direction sought with a large enough effect in the repeat runs; an effect the other way counts as inactive or inconclusive; note: % is set by controls: 0 for no effect and ±100 for the full control effect); conditions: ARE-bla HepG2 viability, CellTiter-Glo ATP luminescence, 16 h; max response: hits give low values
In short: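 Cytotoxicity counter screen: intracellular ATP quantified by CellTiter-Glo luminescence in the same ARE-bla HepG2 plates, after 16 h compound exposure and a 2 h beta-lactamase substrate step.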

[19] = qHTS assay for cell viability of HEK293 cells (AID 743288); conditions: ATP luminescence (CellTiter-Glo), 18 h; max response: hits give low values; note: % is set by controls: 0 for no effect and ±100 for the full control effect; nearly all actives have a fitted effect of over 50% in size
In short: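 Luminescent ATP quantitation served as the viability read-out. Cells (parental HEK293, 2,000/well) received compounds after at least 5 h at 37 C and were exposed for 18 h before a 30 min room-temperature reagent step.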

[20] = qHTS assay for cell viability of the p53RE-bla HCT-116 cell line (AID 743292); conditions: p53RE-bla HCT-116 viability, ATP luminescence, 16 h; series mostly up to 95 µM; note: nearly all actives have a fitted effect of over 55% in size; note: potency is the fitted concentration of half-maximal effect
In short: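 ATP-based luminescence, 16 h compound exposure at 37 C, p53RE-bla HCT-116 cells at 4,000/well.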

Chain of Peroxisome proliferator-activated receptor alpha (Homo sapiens) (Q07869 whole entry, looked up): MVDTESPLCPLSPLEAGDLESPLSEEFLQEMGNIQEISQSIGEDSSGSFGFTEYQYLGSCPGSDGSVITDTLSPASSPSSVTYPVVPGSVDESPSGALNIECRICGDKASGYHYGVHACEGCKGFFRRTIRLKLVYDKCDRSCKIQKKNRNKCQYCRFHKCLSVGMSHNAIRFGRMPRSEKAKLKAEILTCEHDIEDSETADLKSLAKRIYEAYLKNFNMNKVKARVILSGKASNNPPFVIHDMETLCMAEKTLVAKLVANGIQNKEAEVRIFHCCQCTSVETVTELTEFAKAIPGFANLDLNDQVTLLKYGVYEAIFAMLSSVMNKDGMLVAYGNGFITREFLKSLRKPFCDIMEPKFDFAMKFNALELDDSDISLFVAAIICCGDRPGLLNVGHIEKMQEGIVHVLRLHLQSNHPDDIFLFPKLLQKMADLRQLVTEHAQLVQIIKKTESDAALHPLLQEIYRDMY

CC(C)(C)C(=O)C1C(=O)c2ccccc2C1=O
inactive: Potency [1] > 92 µM | Potency [2] | Potency [3] | Potency [4] | Potency [5] | outcome [6] | outcome [7] | outcome [8] | Potency [9] | caspase-3 activation [10] -1.93% | outcome [11] | Potency [12] | Potency [13] | Potency [14] | Potency [15] | Potency [16] | max response [17] 0.134% | max response [18] -24.2% | max response [19] -22.9% | Potency [20]

CCCCC(CC)COP(=O)(OCC(CC)CCCC)OCC(CC)CCCC (stereo unspecified)
inactive: Potency [1] > 92 µM | Potency [2] | Potency [3] | Potency [4] | Potency [5] | outcome [6] | outcome [7] | outcome [8] | Potency [9] | caspase-3 activation [10] 2.89% | outcome [11] | Potency [12] | Potency [13] | Potency [14] | Potency [15] | Potency [16] | max response [17] -6.02% | max response [18] -10.8% | max response [19] -14.3% | Potency [20]

O=C=Nc1ccc(Cl)c(Cl)c1
inactive: Potency [2] | Potency [3] | Potency [4] | Potency [5] | outcome [6] | outcome [7] | outcome [8] | Potency [9] | caspase-3 activation [10] 9.15% | outcome [11] | Potency [12] | Potency [14] | Potency [15] | Potency [16] | max response [17] 21.6% | max response [18] -6.45% | Potency [20]

CC(=O)Nc1cccc(C)c1
inactive: Potency [1] > 92 µM | Potency [2] | Potency [3] | Potency [4] | Potency [5] | outcome [6] | outcome [7] | outcome [8] | Potency [9] | caspase-3 activation [10] -2.37% | outcome [11] | Potency [12] | Potency [13] | Potency [14] | Potency [15] | Potency [16] | max response [17] -3.01% | max response [18] -7.75% | max response [19] 2.07% | Potency [20]

CCCCCCCC/C=C\CCCCCCCC(=O)N(CCO)CCO
inactive: Potency [1] > 92 µM | Potency [2] | Potency [3] | Potency [4] | Potency [5] | outcome [6] | outcome [7] | outcome [8] | outcome [11] | Potency [12] | Potency [13] | Potency [14] | Potency [15] | Potency [16] | max response [17] 28.4% | max response [18] -24.9% | max response [19] -16% | Potency [20]

Cc1c(C(=O)O)c(O)cc2c1C(=O)c1c(O)c([C@H]3O[C@H](CO)[C@@H](O)[C@H](O)[C@H]3O)c(O)c(O)c1C2=O
inactive: Potency [2] | Potency [3] | Potency [4] | Potency [5] | outcome [6] | outcome [7] | outcome [8] | Potency [9] | caspase-3 activation [10] -3.17% | outcome [11] | Potency [12] | Potency [13] | Potency [14] | Potency [16] | max response [17] -8.63%
active: Potency [20] 44.7 µM

Source: PubChem BioAssay (NCATS)
